Measured values: the supplement of paper PMC6555819

system: VDR homodimer (NR concentration 270 nM); experiment: PBM binding z-score (relative to random genomic background probes); higher = stronger binding; sequences stand for … in GC…GCGATTGACAGCGTAGAATGAAGG
Summary of the method: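 Antibodies against each partner of ligand-free nuclear receptor dimers (one per run) detected binding on custom Agilent 4×180K protein-binding microarrays after 1 h incubation. The double-stranded probes had 34-nt variable regions carrying direct-repeat seeds, single-nucleotide variants, half-site ablations and random human genomic background sequences. Binding z-scores, from regression-normalized fluorescence, use the random background probes as reference.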

First: AGAATTAGGTTATTAAGATCAGGGAATTGCGGTC
Second: AGAACGAGGGCAAAGAGTTGATAGCACGGGTGGC
The PBM binding z-score of the first is lower: 0.494 for the first, 3.05 for the second.

Going from TTACGAAGGTGAAGGTCGTTGATCCCTCTGTAGA to CAGCCTAGGTCACGGCCAGTATAGGAGGAACGTT, the PBM binding z-score falls from 0.942 to 0.435.

Going from AGTCTAAGTTCATCTAGGTAACGTAAGATATGCT to GCTGCTAGGTCAAATGATGGTCAGCTAAAGCTCG, the PBM binding z-score falls from 5.9 to -0.00739.

Compared with CAAACTAGGTCTAGAGGTCAAAGTCCGCTTCCCG, CCGACTGGGGCATAAGGTTAACATAAGCCAGCCC is lower in PBM binding z-score: 4.46 for the first, -0.243 for the second.

Going from AGAACGTGGGCACGCTGAGTTGATAGCAGAGTAG to CAAACTAGGTCACGAAAGGTCAAACTCGAATGAC, the PBM binding z-score rises from -0.131 to 4.06.

First: GCGACTGGGGCATCCGCAGGTTACCATAACTTAA
Second: ATCTCTATGTAAAGTTCAGTGAAAGATCGATAGA
The PBM binding z-score of the first is lower: -0.454 for the first, 2.03 for the second.

First: TGAATGAGGTTATAAGATTAGGGAACGTTGCAAA
Second: GCGACTGGGGCATCAGCAGGTTACCACAACTTAA
The PBM binding z-score of the first is higher: 0.323 for the first, -0.222 for the second.

First: GCTATTAGTTGAAAGGGCAACTGAATGATTCTCG
Second: ATCTCTAGGTAAAGATAGTTCAGTGATTGCAAAT
The PBM binding z-score of the first is lower: 0.256 for the first, 0.789 for the second.

Compared with GGAAGGAGGGCATTCGAGTTGATAGCATGGCGAT, CCTATCAGGCCAATCTGGGTCACTCAAGGCTTGA is lower in PBM binding z-score: 2.01 for the first, -0.0119 for the second.

First: ACTAGCAGGCCAAGGGTCATTCAAGATTAGTCCG
Second: CCGAGTAGGTTATGGGGCATTCAAGCAACGGTGA
The PBM binding z-score of the first is higher: 2.6 for the first, 0.0962 for the second.

Compared with TTTCAAAGTTCAAAGGTAACGTAAGTATCCACAC, TCTAGCAGGCCAGAGGGTCGCTCAAGAGGTACGG is lower in PBM binding z-score: 4.68 for the first, -0.526 for the second.
